In the supplement of paper PMC10849652:
The full data set covers some 7,900 targets. This sample favours those with a hit. About 0.6% of all pairs of compound and target were hits.

compound: CCCS(=O)(=O)Nc1ccc(F)c(C(=O)c2c[nH]c3ncc(Cl)cc23)c1F; assay: log2 fold change, soluble protein after heating vs DMSO (PISA); higher = thermal stabilisation; K562 cells, 10 uM, 30 min; active = over 0.2 and 3.5 SD of the protein, either way, in both replicates (recomputed)
Summary of the method: (§1)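 Aliquots of K562 cells (2×10^6 cells/mL) treated with 10 μM compound for 30 min were heated for 3 min over 48°C-58°C. After pooling and extraction in PBS with 0.5% NP-40 at 4°C, soluble protein from a 21,000xg, 90 min spin was quantified by TMTpro 16plex LC-MS/MS with channel sums equalised. Thermal stability is expressed against control samples, from duplicates, as a log2 fold change.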

Chain of UniProt Q8TEM1 (Q8TEM1 whole entry, looked up): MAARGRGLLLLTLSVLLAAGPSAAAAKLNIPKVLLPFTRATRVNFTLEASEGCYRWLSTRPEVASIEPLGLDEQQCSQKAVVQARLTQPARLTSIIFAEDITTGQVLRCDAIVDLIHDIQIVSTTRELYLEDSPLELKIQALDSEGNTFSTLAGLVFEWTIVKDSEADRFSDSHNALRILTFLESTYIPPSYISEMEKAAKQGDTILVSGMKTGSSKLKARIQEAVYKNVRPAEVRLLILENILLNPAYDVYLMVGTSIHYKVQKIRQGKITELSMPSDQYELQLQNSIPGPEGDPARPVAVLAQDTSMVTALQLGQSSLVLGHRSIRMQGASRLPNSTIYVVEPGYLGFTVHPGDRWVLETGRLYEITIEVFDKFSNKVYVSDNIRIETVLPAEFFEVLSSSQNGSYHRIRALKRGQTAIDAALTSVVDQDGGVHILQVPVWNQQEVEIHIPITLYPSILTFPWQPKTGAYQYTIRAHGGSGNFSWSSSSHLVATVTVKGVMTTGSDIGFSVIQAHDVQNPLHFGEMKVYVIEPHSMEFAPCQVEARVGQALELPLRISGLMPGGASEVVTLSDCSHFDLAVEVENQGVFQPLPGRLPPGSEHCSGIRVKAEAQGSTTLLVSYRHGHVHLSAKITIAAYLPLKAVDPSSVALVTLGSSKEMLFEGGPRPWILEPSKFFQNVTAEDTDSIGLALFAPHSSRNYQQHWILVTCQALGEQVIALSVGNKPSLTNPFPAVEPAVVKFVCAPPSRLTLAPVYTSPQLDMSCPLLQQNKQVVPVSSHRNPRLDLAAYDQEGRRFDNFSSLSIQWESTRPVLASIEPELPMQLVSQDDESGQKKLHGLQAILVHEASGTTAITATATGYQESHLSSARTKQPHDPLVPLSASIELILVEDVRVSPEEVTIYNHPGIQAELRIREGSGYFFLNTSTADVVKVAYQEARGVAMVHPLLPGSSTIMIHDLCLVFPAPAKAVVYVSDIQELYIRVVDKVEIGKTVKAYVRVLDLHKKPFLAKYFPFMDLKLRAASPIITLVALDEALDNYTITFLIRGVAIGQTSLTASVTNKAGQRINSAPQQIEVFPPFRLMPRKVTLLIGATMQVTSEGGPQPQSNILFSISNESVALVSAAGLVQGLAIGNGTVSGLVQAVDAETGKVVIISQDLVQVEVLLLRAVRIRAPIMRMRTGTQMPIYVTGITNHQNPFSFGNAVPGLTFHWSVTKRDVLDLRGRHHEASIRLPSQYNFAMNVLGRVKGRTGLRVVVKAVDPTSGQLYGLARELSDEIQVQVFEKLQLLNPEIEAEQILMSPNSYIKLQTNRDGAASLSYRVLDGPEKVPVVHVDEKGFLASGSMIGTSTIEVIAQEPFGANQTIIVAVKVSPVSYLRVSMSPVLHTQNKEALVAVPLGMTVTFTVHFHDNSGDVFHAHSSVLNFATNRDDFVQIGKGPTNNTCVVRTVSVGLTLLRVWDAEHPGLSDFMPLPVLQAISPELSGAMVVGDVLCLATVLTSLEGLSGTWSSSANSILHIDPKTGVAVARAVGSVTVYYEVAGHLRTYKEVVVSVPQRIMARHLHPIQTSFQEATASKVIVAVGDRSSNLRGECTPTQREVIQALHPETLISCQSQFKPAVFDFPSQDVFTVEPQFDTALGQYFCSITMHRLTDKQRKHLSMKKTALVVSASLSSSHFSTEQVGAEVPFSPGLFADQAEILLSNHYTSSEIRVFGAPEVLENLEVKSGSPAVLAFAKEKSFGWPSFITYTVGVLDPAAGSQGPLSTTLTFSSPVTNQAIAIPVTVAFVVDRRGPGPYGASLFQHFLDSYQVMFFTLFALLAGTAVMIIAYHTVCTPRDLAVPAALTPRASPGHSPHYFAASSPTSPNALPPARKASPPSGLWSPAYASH
Chain of UniProt Q9HAN9 (Q9HAN9 whole entry, looked up): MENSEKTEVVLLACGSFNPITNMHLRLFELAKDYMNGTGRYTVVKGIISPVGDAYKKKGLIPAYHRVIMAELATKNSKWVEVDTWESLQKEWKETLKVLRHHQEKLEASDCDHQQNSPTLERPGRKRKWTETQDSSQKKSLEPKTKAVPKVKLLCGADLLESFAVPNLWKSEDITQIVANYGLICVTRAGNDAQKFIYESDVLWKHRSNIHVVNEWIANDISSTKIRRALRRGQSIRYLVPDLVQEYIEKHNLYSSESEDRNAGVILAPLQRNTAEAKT
Chain of UniProt Q9Y5B8 (Q9Y5B8 whole entry, looked up): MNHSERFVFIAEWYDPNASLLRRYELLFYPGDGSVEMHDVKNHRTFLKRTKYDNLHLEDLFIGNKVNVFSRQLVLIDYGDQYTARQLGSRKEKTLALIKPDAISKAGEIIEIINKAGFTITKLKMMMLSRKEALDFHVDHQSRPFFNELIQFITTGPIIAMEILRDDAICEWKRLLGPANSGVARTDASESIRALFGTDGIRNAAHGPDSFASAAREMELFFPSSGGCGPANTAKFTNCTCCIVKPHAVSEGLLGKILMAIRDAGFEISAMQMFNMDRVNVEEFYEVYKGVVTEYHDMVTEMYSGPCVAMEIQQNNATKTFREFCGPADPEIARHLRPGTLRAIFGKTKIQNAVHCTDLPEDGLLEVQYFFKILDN
Chain of UniProt Q9Y314 (Q9Y314 whole entry, looked up): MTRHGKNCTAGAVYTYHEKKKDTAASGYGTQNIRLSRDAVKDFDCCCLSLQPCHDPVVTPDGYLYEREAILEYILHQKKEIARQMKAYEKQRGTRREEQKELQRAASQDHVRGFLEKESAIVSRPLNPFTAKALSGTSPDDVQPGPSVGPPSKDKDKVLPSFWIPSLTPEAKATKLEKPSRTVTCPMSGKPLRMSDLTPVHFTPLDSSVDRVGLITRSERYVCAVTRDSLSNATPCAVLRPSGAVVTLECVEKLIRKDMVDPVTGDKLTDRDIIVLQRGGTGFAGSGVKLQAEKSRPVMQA
Chain of UniProt Q8NBF2 (Q8NBF2 whole entry, looked up): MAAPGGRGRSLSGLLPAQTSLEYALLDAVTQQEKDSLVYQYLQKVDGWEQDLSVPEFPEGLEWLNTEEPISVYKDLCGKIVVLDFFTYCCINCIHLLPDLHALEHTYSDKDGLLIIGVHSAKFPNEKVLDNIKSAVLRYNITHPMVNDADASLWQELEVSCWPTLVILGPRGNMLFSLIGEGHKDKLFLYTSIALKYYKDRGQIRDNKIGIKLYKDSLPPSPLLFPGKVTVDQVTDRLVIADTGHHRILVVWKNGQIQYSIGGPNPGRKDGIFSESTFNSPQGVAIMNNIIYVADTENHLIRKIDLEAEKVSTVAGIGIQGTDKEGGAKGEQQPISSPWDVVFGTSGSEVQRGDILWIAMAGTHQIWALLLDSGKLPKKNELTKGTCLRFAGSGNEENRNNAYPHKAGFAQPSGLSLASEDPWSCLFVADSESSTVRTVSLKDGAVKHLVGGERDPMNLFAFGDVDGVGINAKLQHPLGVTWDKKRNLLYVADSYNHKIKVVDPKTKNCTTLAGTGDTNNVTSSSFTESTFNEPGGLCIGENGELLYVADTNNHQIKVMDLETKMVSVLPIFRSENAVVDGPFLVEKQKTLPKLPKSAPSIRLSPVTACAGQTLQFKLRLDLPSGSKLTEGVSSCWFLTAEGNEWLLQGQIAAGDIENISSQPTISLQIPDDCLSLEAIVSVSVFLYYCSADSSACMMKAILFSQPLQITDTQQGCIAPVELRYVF
Chain of UniProt Q969V5 (Q969V5 whole entry, looked up): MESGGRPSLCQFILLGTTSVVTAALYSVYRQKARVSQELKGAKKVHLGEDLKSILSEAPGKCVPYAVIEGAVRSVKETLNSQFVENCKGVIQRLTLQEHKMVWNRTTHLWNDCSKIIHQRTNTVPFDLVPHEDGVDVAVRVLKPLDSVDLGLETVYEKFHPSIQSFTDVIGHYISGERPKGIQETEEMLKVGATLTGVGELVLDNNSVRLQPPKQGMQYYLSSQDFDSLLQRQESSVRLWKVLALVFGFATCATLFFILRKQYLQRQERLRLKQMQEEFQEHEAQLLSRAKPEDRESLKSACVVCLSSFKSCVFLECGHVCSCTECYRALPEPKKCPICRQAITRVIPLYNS
Chain of UniProt O60551 (O60551 whole entry, looked up): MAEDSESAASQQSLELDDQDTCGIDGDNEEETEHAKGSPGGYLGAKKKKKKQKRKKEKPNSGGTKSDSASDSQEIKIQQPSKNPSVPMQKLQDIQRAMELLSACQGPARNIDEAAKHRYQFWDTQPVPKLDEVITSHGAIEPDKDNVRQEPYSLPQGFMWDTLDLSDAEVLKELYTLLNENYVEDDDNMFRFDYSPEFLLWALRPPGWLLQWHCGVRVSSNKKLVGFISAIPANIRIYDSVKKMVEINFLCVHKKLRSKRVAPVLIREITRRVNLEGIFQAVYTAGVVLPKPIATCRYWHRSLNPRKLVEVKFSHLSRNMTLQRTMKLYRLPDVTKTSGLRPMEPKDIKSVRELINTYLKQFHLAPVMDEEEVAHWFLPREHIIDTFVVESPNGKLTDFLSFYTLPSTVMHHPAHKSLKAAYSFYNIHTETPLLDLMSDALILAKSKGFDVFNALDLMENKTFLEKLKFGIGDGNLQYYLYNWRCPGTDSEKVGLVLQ
Chain of UniProt Q9Y2X3 (Q9Y2X3 whole entry, looked up): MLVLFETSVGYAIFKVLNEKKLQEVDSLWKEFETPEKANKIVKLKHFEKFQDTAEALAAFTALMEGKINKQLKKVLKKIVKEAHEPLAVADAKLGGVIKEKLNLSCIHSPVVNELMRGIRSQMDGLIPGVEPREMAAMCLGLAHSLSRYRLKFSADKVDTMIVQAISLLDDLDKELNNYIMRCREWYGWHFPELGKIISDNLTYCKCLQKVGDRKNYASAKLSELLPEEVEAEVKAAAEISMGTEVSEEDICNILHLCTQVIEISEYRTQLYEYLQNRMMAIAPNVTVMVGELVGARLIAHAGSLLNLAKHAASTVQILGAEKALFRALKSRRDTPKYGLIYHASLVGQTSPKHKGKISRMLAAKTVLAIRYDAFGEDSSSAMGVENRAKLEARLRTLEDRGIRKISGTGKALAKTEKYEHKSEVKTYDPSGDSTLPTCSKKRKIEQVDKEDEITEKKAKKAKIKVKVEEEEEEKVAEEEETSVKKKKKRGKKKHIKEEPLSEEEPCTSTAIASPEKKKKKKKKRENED

log2 fold change, inactive:
MRPS9 (UniProt P82933) 0.053
NMNAT1 (UniProt Q9HAN9) -0.139
NOP53 (UniProt Q9NZM5) -0.147
MT-ND4 (UniProt P03905) 0.016
NHLRC2 (UniProt Q8NBF2) -0.048
NME7 (UniProt Q9Y5B8) 0.081
MRPS16 (UniProt Q9Y3D3) 0.062
NR2C2 isoform 2 (UniProt P49116) 0.03
MORC3 (UniProt Q14149) 0.032
NQO1 (UniProt P15559) -0.007
NDUFA7 (UniProt O95182) 0.019
NOB1 (UniProt Q9ULX3) 0.031
NOP58 (UniProt Q9Y2X3) 0.041
NEMP1 (UniProt O14524) -0.041
NA, A0A0B4J2A0 0.072
OSBPL8 (UniProt Q9BZF1) 0.035
NFX1 (UniProt Q12986) -0.032
OTUD4 (UniProt Q01804) 0.007
NUMB (UniProt P49757) -0.002
MUL1 (UniProt Q969V5) 0.024
OXR1 (UniProt Q8N573) -0.013
NUP210 (UniProt Q8TEM1) 0.058
MINK1 (UniProt Q8N4C8) 0.024
NUDT1 (UniProt P36639) 0.209
NAA11 (UniProt Q9BSU3) -0.067
NSDHL (UniProt Q15738) -0.027
MIS12 (UniProt Q9H081) -0.002
NFATC2 (UniProt Q13469) 0.041
NUDT16 (UniProt Q96DE0) 0.019
MRPS6 (UniProt P82932) 0.059
MRPS18B (UniProt Q9Y676) 0
MPHOSPH8 isoform 2 (UniProt Q99549) -0.1
NEK3 (UniProt P51956) -0.123
MT-ATP6 (UniProt P00846) -0.043
MYH11 isoform 2 (UniProt P35749) -0.006
NMT2 (UniProt O60551) 0.031
NOSIP (UniProt Q9Y314) 0.168
NELFA (UniProt Q9H3P2) 0.097

compound: CCCc1cc(C)[nH]c(=O)c1CNC(=O)c1cc(-c2ccnc(N3CCN(C)CC3)c2)cc2c1cnn2C(C)C; assay: as above
Summary of the method: as §1

log2 fold change, inactive:
MRPS9 (UniProt P82933) -0.019
NMNAT1 (UniProt Q9HAN9) 0.178
NOP53 (UniProt Q9NZM5) 0.204
MT-ND4 (UniProt P03905) 0.014
NHLRC2 (UniProt Q8NBF2) -0.076
NME7 (UniProt Q9Y5B8) -0.06
MRPS16 (UniProt Q9Y3D3) 0.032
NR2C2 isoform 2 (UniProt P49116) 0.04
MORC3 (UniProt Q14149) 0.11
NQO1 (UniProt P15559) 0.039
NDUFA7 (UniProt O95182) -0.079
NOB1 (UniProt Q9ULX3) 0.182
NOP58 (UniProt Q9Y2X3) 0.081
NEMP1 (UniProt O14524) -0.001
NA, A0A0B4J2A0 -0.091
OSBPL8 (UniProt Q9BZF1) 0.309
NFX1 (UniProt Q12986) 0.17
OTUD4 (UniProt Q01804) -0.03
NUMB (UniProt P49757) 0.004
MUL1 (UniProt Q969V5) 0.11
OXR1 (UniProt Q8N573) -0.062
NUP210 (UniProt Q8TEM1) -0.05
MINK1 (UniProt Q8N4C8) 0.003
NUDT1 (UniProt P36639) -0.026
NAA11 (UniProt Q9BSU3) 0.047
NSDHL (UniProt Q15738) -0.031
MIS12 (UniProt Q9H081) 0.023
NFATC2 (UniProt Q13469) 0.086
NUDT16 (UniProt Q96DE0) -0.041
MRPS6 (UniProt P82932) 0.062
MRPS18B (UniProt Q9Y676) -0.081
MPHOSPH8 isoform 2 (UniProt Q99549) -0.002
NEK3 (UniProt P51956) -0.063
MT-ATP6 (UniProt P00846) -0.014
MYH11 isoform 2 (UniProt P35749) -0.253
NMT2 (UniProt O60551) 0.02
NOSIP (UniProt Q9Y314) 0.047
NELFA (UniProt Q9H3P2) 0.024
